High-throughput results deposited in PubChem BioAssay by Corson Lab, School of Medicine, Indiana University.
This is one part of a sample in which hits are shown more often than they occur.
FECH inh: blocks human mitochondrial ferrochelatase activity; purified FECH, Ni-mesoporphyrin absorbance 550 nm; calls only at 10 µM (by protocol); 20,000 compounds, 3.3% hits; P22830;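 active means enzyme reaction rate more than 3 SD below the solvent-only control wells on the same plate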;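 further: lower slope than DMSO wells means FECH inhibition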
Target sequence (P22830 whole entry, looked up): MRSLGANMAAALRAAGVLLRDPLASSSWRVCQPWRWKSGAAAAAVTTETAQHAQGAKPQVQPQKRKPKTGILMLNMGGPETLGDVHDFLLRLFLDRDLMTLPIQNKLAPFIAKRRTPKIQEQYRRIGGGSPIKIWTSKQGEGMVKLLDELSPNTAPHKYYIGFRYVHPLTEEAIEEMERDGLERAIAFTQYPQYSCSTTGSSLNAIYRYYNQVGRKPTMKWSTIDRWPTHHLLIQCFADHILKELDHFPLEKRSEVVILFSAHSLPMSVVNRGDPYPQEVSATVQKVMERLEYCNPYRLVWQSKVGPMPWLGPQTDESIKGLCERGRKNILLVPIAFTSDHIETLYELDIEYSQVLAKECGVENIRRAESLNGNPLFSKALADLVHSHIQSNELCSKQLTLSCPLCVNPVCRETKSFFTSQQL
An asterisk follows results filed as active; i = inactive; + = active, no number.

SMILES	FECH inh
O=c1cc(CN2CCOCC2)nc2nc(NCc3ccc(Cl)cc3)[nH]n12	i
Cc1cc(N2CCCC2)nc(Nc2ccc(NC(=O)CCC3CCCC3)cc2)n1	i
CCCc1c(C)nc2ncnn2c1Sc1ccccc1NC(=O)c1ccco1	i
COc1cccc(C(=O)Nc2cccc(OCc3cc(=O)n4ccc(C)cc4n3)c2)c1	i
COc1ccc(OC)c(-c2c(Nc3ccc(C)cc3C)oc3c2c(=O)n(C)c(=O)n3C)c1	i
Cc1ccccc1CC1(C(=O)O)CCCN(c2ccc3ccccc3n2)C1 (stereo unspecified)	i
Cc1nc2nc(C)c(NC(=O)Nc3ccc(F)cc3)c(=O)n2[nH]1	i
CCc1ccc(NS(=O)(=O)c2ccc(N)c(S(N)(=O)=O)c2)cc1	+
Cc1ccc(NCc2cc(=O)n3[nH]c(NCc4ccccc4)nc3n2)cc1C	i
CCc1ncc2c(n1)CN(C(=O)c1ccc3c(c1)OCC(=O)N3)C2	i
CNC(=O)C1CCC(Cn2c(=O)c3sccc3n(CC(=O)Nc3ccc(C(C)=O)cc3)c2=O)CC1 (stereo unspecified)	i
Cc1ccccc1N1C(=O)N(Cc2ccc(C(C)(C)C)cc2)c2ccccc2S1(=O)=O	i
CCc1cc(Sc2ccc(NC(=O)Nc3cccc(F)c3)cc2)n2ncnc2n1	i
Cc1cc(C)cc(S(=O)(=O)NCc2nc3cccnc3n2Cc2ccc(F)cc2)c1	i
Cc1ccc(Cn2c(CNC(=O)c3ccncc3)nc3cccnc32)cc1	i
CCn1c(CN(C)Cc2cc(-c3ccncc3)no2)nc2ccccc21	i
Cc1ccc(-c2cc(C(=O)NCc3ccc(S(N)(=O)=O)cc3)no2)cc1	i
CCc1ccc2c(c1)-c1ccccc1S(=O)(=O)N2CC(=O)Nc1ccccc1Oc1ccccc1	i
Cc1ccc(CNC(=O)c2[nH]cnc2C(=O)NC(C)C)o1	i
COc1ccc(C(=O)Nc2ccc(C)c(OCc3cc(=O)n4cccc(C)c4n3)c2)cc1	i
CCOc1ccc(NC(=O)CN2CCN(Cc3cccc(C)c3)S2(=O)=O)cc1	i
CC(C)c1ccc2c(c1)-c1ccccc1S(=O)(=O)N2CC(=O)NC(C)c1ccccc1 (stereo unspecified)	+
COc1cccc(Cn2c(CNC(=O)c3ccc(OC)cc3OC)nc3cccnc32)c1	+
Cc1ccc(NS(=O)(=O)c2cc(N3C(=O)CCS3(=O)=O)ccc2C)c(C)c1	i
CSc1nc(NC(C)(C)C)c(C#N)c(-c2ccccc2)n1	i
SMILES	FECH inh
CCCc1cc(Sc2ccc(NC(=O)Nc3ccc(Cl)cc3)cc2)n2ncnc2n1	i
Cc1cc(C)n2nc(CN(C(=O)Cc3ccccc3)c3ccccc3)nc2n1	+
Cc1ccc(NC(=O)CN2CCN(Cc3ccc(F)cc3Cl)S2(=O)=O)c(Cl)c1	i
CCOc1ccc(-c2cc(C(=O)Nc3ccc(S(N)(=O)=O)cc3)no2)cc1	+
CCCCNC(=O)CSCc1nc(-c2ccc(F)cc2)no1	i
NC(=O)[C@H](Cc1ccccc1)N1Cc2ncccc2C1=O	+
Cc1nccn1CC1CCCN(Cc2cnn(C)c2C2CC2)C1 (stereo unspecified)	i
Cc1cc(=O)n2[nH]c(NCc3ccc(C(=O)Nc4ccc(Br)cc4)cc3)nc2n1	i
CC(C)C(=O)Nc1nc2n(n1)C(c1ccccc1Cl)C=C(c1ccc(Cl)cc1)N2 (stereo unspecified)	i
Cn1c(=O)c(C(=O)Nc2ccc(F)cc2)nc2ccccc21	i
CN(CCCN1CCCCC1)C(=O)c1ccc2c(=O)n(C)cnc2c1	i
CNC(=O)c1ccc(Cn2c(=O)c3cc(OC)c(OC)cc3n(CC(=O)NC(C)C)c2=O)cc1	i
COCCNC(=O)c1ccc(-n2ccnc2)o1	i
Cc1noc(C)c1C(=O)N1CC[C@@H](c2ccc3ccccc3c2)[C@H](O)C1	i
O=C(NC1CC1)C1CNCCN1C(=O)C(c1ccccc1)c1ccccc1 (stereo unspecified)	i
COCc1nc2cccnc2n1C1CCN(S(=O)(=O)c2ccccc2)CC1	i
CCc1cccc(NC(=O)CCC(=O)NCc2ncc[nH]2)c1	i
CN1C(=O)c2ccccc2Sc2cc(-c3noc(CNC(=O)c4ccccc4)n3)ccc21	+
Cn1ccn2ncc(C(=O)NCCc3ccccn3)c12	+
CCc1c(C)nc2ncnn2c1Sc1ccccc1NC(=O)c1c(OC)cccc1OC	i
Cc1nc2nc[nH]n2c(=O)c1NC(=O)NCc1ccc(F)cc1	i
COc1ccc(CNc2nc3nc(CNc4ccc(F)cc4)cc(=O)n3[nH]2)cc1	+
Cc1ccccc1-c1cc(N2CCN(C(=O)Nc3cccc(C)c3C)CC2)ncn1	i
CCN1CCN(C(=O)c2ccc3oc(=O)n(Cc4ccccc4)c3c2)CC1	i
Cc1ccc(NC(=O)CN2c3ccc(Br)cc3-c3ccccc3S2(=O)=O)cc1C	+
SMILES	FECH inh
COc1ccc(N2C(=O)N(Cc3ccc(C(C)(C)C)cc3)c3ccccc3S2(=O)=O)cc1OC	i
C=Cc1ccc(CN(c2nc3nc(C)c(Cl)c(C)n3n2)S(=O)(=O)c2ccc(Cl)cc2)cc1	i
COc1ccccc1Cn1c(CNS(=O)(=O)c2ccc(F)cc2)nc2cccnc21	i
COc1cc(C(=O)Nc2ccccc2Sc2c(C)c(C)nc3ncnn23)cc(OC)c1OC	i
Cc1cccc(N2CCC(NCc3nc(-c4cccnc4)no3)CC2)c1C	i
O=c1cc(CNc2ccccc2)nc2nc(NCc3ccc(Cl)cc3)[nH]n12	i
O=C(NC1CCCCC1)c1nc[nH]c1C(=O)NC1CCc2ccccc21 (stereo unspecified)	+
COCCCNC(=O)C1CCN(c2ccc(-c3ccc(F)cc3)nn2)CC1	i
Cc1ccc(NCc2cc(=O)n3[nH]c(NCc4ccc(F)cc4)nc3n2)cc1Cl	i
Cc1ccccc1N1CCN(Cc2cc(C#CCO)cs2)C(C)C1 (stereo unspecified)	i
CCc1[nH]c2c(CNC(=O)CC(C)N3CCOCC3)cc(C)cc2c1C (stereo unspecified)	i
CCCc1c(C)nc2ncnn2c1Sc1ccc(NC(=O)Cc2cccc(OC)c2)cc1	i
Cc1ccc(NC(=O)C2CCCCC2)cc1OCc1cc(=O)n2cccc(C)c2n1	+
O=S(=O)(Nc1nc2n(n1)C(c1ccc(F)cc1)C=C(c1ccccc1)N2)c1ccccc1 (stereo unspecified)	i
Cc1ccc2cc(-c3noc(CCC(=O)N4CCC(C)CC4)n3)c(=O)[nH]c2c1	i
COC(=O)CC1=CC(=O)N(CC(=O)Nc2ccc(OC)cc2)c2ccccc2N1	i
CCc1nccn1CCNC(=O)c1cc(Cn2cnc3ccccc32)[nH]n1	i
CCc1ccc(-n2c(CN3CCN(S(=O)(=O)c4ccc(C)c(C)c4)CC3)nc3cccnc32)cc1	i
CC(C)(C)CNC(=O)c1nc[nH]c1C(=O)N1CCC(O)(c2ccc(Cl)cc2)CC1	i
Nc1ccc(S(=O)(=O)N2CCN(c3ccc(F)cc3)CC2)cc1S(N)(=O)=O	+
Cn1c(=O)c2c(-c3ccccc3Cl)c(Nc3ccccc3)oc2n(C)c1=O	i
CCCNCc1cc(=O)n2[nH]c(NCc3ccc(Cl)cc3)nc2n1	i
Cc1ccc(-c2ncc3c(=O)n(CCN4CCOCC4)c(=O)n(C)c3n2)cc1	i
COc1ccccc1NCc1cc(=O)n2[nH]c(NCc3ccccc3)nc2n1	i
